The campaign covered roughly 420,000 compounds. About 64,000 (15%) were called active. About 27% were inconclusive and are not listed. Calls come from the whole dose curve; as a rule, active = well fitted inhibition curve with a large enough effect; inconclusive = small, poorly fitted or top-dose-only effect; inactive = flat fitted curve, though single readings scatter. A selection follows. Entries that show only a call come without a potency.
Assay: qHTS for Inhibitors of human tyrosyl-DNA phosphodiesterase 1 (TDP1): qHTS in cells in absence of CPT; note: nearly all actives have a fitted effect of over 55% in size
Conditions: DT40 Tdp1-/- hTDP1 cells, no CPT, ATP luminescence, 48 h; activity change, negative = growth inhibition: at 46.2 µM (top of the series)
Summary of the method: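 Compound effects on proliferation are scored in DT40 Tdp1-/-;hTDP1 cells in the absence of CPT. ATP levels (CellTiter-Glo luminescence) are recorded after a ≥48 hr, 37 °C incubation.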
Potency is the fitted concentration of half-maximal effect.

Row | Compound | Potency
1 | Cc1oc2cc(Br)c(O)c(Br)c2c1C(=O)c1ccccc1 | inactive
2 | CN(N)c1nc(N2CCCC2)nc(N2CCCC2)n1 | inactive
3 | O=C(NCCc1ccccc1)C(=O)NCC(c1ccco1)S(=O)(=O)c1ccccc1 (stereo not given) | inactive
4 | Cc1cccc(C)c1NC(=O)CN(C)C(=O)CCC(=O)c1ccccc1 | inactive
5 | COC1=NC2=NCCN2C(OC)=N1 | inactive
6 | Cc1cc(NC(=O)c2ccc(-c3ccc(Cl)cc3)o2)cc(-c2nc3ncccc3o2)c1O | inactive
7 | CC(C)Sc1nnc([C@H](Cc2ccccc2)NC(=O)OC(C)(C)C)o1 | inactive
8 | Cc1ccccc1NC(=O)Cc1nc(COC(=O)CNC(=O)c2ccc(Cl)cc2Cl)cs1 | inactive
9 | CCc1ccc(NC(=O)Cn2ncn3c(cc4ccccc43)c2=O)cc1 | inactive
10 | Cc1oc2c(c1C(=O)Nc1ccc(F)c(F)c1)C1=NCCN1C=N2 | inactive
11 | CCCNC(=O)C1(C)CCCN(C(=O)c2cccc(OC(C)=O)c2C)C1 (stereo not given) | inactive
12 | COc1ccc(N/N=C2/CCCCC2=O)cc1 | inactive
13 | CCCCn1c(N)c(N(CCOC)C(=O)COc2c(C)cccc2C)c(=O)[nH]c1=O | inactive
14 | CCC1Oc2ccccc2N(CC(=O)NCCCN2CCN(CC)CC2)C1=O (stereo not given) | inactive
15 | CC(C)COc1ccc(C(=O)NNC(=O)CCC(=O)c2cccs2)cc1 | inactive
16 | O=C(Nc1cccnc1)c1cc2cc(Br)ccc2oc1=O | inactive
17 | O=C(c1cc(C2CCCCN2S(=O)(=O)c2ccccc2)on1)N1CCOCC1 (stereo not given) | inactive
18 | CCN(CC)C(=O)CSc1nc2ccccc2n1CC(=O)N1CCN(c2ccccc2OC)CC1 | inactive
19 | CCC(=O)N1c2ccc(S(=O)(=O)CCC(=O)N3CCN(c4ccccc4)CC3)cc2CC1C (stereo not given) | inactive
20 | CCOC(=O)N1CCC(N2Cc3cccc(C(=O)Nc4c(C)cccc4CC)c3C2=O)CC1 | 23.1 µM (active)
21 | NS(=O)(=O)c1ccc(CCNS(=O)(=O)c2cccc3cccnc23)cc1 | inactive
22 | C#Cc1ccc(NC(=O)C2(C)CCN2C(=O)Cc2ccc(-c3ccccc3)cc2)cc1 (stereo not given) | 20.6 µM (active)
23 | CCOc1ccc(NC(=O)CN(C)C(=O)c2cccc(S(=O)(=O)N3CCCC3)c2)cc1OCC | inactive
24 | O=C(NCc1ccccc1)C1c2ccccc2OCC(=O)N1CCCN1CCOCC1 (stereo not given) | inactive
25 | CC/C(=N\NC(=O)c1c(C)nc2ccccn12)c1ccc(Cl)cc1 | inactive
26 | COc1ccc(NC(=O)CNC(=O)Cc2ccccc2)cc1OC | inactive
27 | O=C(NCc1ccccc1)c1cc(-c2cccc(Cl)c2)on1 | inactive

Row | Compound | Potency
28 | CCOC(=O)c1ccc2[nH]c(C)c(CN3CCN(C)CC3)c(=O)c2c1 | inactive
29 | COC(=O)c1ccccc1Oc1c(F)c(F)nc(N2CCOCC2)c1F | inactive
30 | O=C1CCC(CCC(=O)N2CCCC(C(=O)c3ccc(Cl)cc3)C2)=NN1 (stereo not given) | inactive
31 | CCCCCNC(=O)C1c2ccccc2Oc2ccccc21 | inactive
32 | Cc1ccc2c(c1)-c1c(cnn1CC(=O)Nc1ccccc1C#N)CO2 | inactive
33 | Cc1c(C)n(Cc2ccc(Cl)cc2)c2ccc(C(=O)N3CCN(c4ccccc4F)CC3)cc12 | 23.1 µM (active)
34 | CC1CCCCC1NC(=O)/C(C#N)=C/C=C/c1ccccc1[N+](=O)[O-] (stereo not given) | 9.2 µM (active)
35 | Clc1cc(-c2ccc(/C=N/n3cnnc3)o2)ccc1Br | inactive
36 | O=C(CCNc1n[nH]c(=O)[nH]c1=O)N/N=C\c1ccc(Br)cc1 | inactive
37 | CN(C)c1ccc(CNC23CN4CN(CN(C4)C2)C3)cc1 | 18.4 µM (active)
38 | Cc1nn(C)cc1N1C(=O)c2cccc3c(N)ccc(c23)C1=O | inactive
39 | CCC(=O)Nc1nnc(S(=O)(=O)N(CC(C)C)c2ccccc2)s1 | inactive
40 | CC1=C(C/C=C(\C)CCCC(C)CCCC(C)CCCC(C)C)C(=O)c2ccccc2C1=O (stereo not given) | inactive
41 | NC(=O)C1CCN(C(=O)COc2cccc3cccnc23)CC1 | inactive
42 | COc1ccc(S(=O)(=O)N(CC(=O)N/N=C/c2ccccc2C(=O)O)c2ccccc2OC)cc1 | inactive
43 | O=C(c1cc(-c2ccc(F)cc2)on1)N1CCN(c2ccc(F)cc2)CC1 | inactive
44 | COCCCNC(=O)Cc1ccc(-n2c(C)nc3cccnc32)cc1 | inactive
45 | CC1CCCCN1S(=O)(=O)CCNC(=O)c1ccccc1 (stereo not given) | inactive
46 | COc1ccccc1CNC(=O)CS(=O)(=O)c1cccc2nsnc12 | inactive
47 | Oc1ccc(-c2nnc(Nc3ccccc3)c3ccccc23)cc1 | inactive
48 | COC(=O)[C@H](C)NC(=O)Nc1ccc(OC(F)(F)F)cc1 | inactive
49 | O=C(CCC(=O)n1ncc2ccccc21)NCc1ccccc1Cl | inactive
50 | COc1cc(OC)cc(C(=O)Nc2nnc(SCC(=O)NCC3CCCO3)s2)c1 (stereo not given) | inactive
51 | CCc1ccc(S(=O)(=O)N/N=C\c2ccc([N+](=O)[O-])o2)cc1 | 16.4 µM (active)
52 | CN(CC(=O)NCCc1ccc(S(N)(=O)=O)cc1)CC(=O)Nc1ccc(Cl)cc1 | inactive
53 | Cc1c(NC(=O)c2cccnc2)c(=O)n(-c2ccccc2)n1C | inactive
54 | O=C(CSc1nc2nccnc2c(=O)n1CCc1c[nH]c2ccccc12)Nc1ccccc1F | 8.2 µM (active)

Row | Compound | Potency
55 | CCCc1ccc(C(O)c2ncc(-c3cccc(OC)c3)[nH]2)cc1 (stereo not given) | 20.6 µM (active)
56 | O=C(COC(=O)c1ccc(F)cc1)NCC1COc2ccccc2O1 (stereo not given) | inactive
57 | O=C(c1ccc(N2CCOCC2)c([N+](=O)[O-])c1)N1CCN(S(=O)(=O)c2cccs2)CC1 | 16.4 µM (active)
58 | CCc1ccc(NC(=O)CN2CCC(C(=O)c3ccc(OC)cc3)CC2)cc1 | 23.1 µM (active)
59 | CCCS(=O)(=O)NC(=O)C1(C)CCN(C(=O)c2sccc2C)C1 (stereo not given) | inactive
60 | CCN(CC)CCCN1C(=O)C(=O)/C(=C(/O)c2c(C)nc3ccccn23)C1c1ccc(C)o1 (stereo not given) | inactive
61 | Cc1ccc(CNC(=O)C2CCCN2C(=O)NCc2ccccc2)cc1 (stereo not given) | inactive
62 | O=C(NCCCO)C(=O)Nc1c2c(nn1-c1ccccc1)CSC2 | inactive
63 | O=C(Nn1cnnc1)c1ccc([N+](=O)[O-])cc1 | inactive
64 | Cc1ccc(/C=C/C(=O)Nc2ccc([N+](=O)[O-])c(NC(=O)/C=C/c3ccc(C)o3)c2)o1 | 11.6 µM (active)
65 | O=C(c1ccc2c(c1)N(Cc1ccc(F)cc1)C(=O)CS2)N1CCOCC1 | inactive
66 | Cc1ccc(Nc2c3c(nc4ccccc24)CCC3)cc1 | 18.4 µM (active)
67 | CCn1cc(C(=O)N2CCN(c3cc(C)ccc3C)CC2)c(=O)c2cc(S(=O)(=O)N(C)C3CCCCC3)ccc21 | 18.4 µM (active)
68 | CCN1CCN(Cc2nc3c(c(=O)n(C)c(=O)n3C)n2CC(=O)c2ccccc2)CC1 | inactive
69 | c1ccc2c(Nc3ccncc3)nc(-c3ccc4c(c3)OCO4)nc2c1 | 14.6 µM (active)
70 | Cc1ccc(NC(=O)Cn2cnc3nc4c(cc3c2=O)CCCC4)cc1Cl | inactive
71 | CCOC(=O)N1CCN(C(=O)CSc2nnc(-c3c[nH]c4ccccc34)n2CCOC)CC1 | 20.6 µM (active)
72 | CCN(CC)CCNC(=O)c1cc(S(C)(=O)=O)ccc1OC | inactive
73 | O=C(NC1CC(=O)N(c2ccccc2)C1)c1ccco1 (stereo not given) | inactive
74 | COc1ccccc1/C=N/N1CCN(Cc2ccccc2Cl)CC1 | inactive
75 | CNC(=O)/C(C#N)=C/c1c(F)cccc1Cl | 9.2 µM (active)
76 | CCc1cccc2c3c([nH]c12)C(CC)(CC(=O)O)OCC3 (stereo not given) | inactive
77 | Cc1cc(N(C)C)cc(C)[n+]1[O-] | inactive
78 | COc1ccccc1-c1noc(CSc2nc(C)cc(=O)[nH]2)n1 | inactive
79 | O=C(O)CSc1c2c(nc3cc(C(=O)Nc4cccc(C(F)(F)F)c4)ccc13)CCCC2 | inactive
80 | NC(=O)CSc1oc(-c2cccs2)nc1S(=O)(=O)c1ccccc1 | inactive
81 | CC1C(=O)Nc2ccc(S(=O)(=O)N3CCN(c4ccccc4F)CC3)cc2NC1=O (stereo not given) | 20.6 µM (active)

Row | Compound | Potency
82 | COc1ccc(/C=N/NC(=O)CNC(=O)c2ccc(S(=O)(=O)N3CCCC3)cc2)c(OC)c1 | inactive
83 | C/C(=C\C(=O)c1ccc(Br)cc1)N1CCCCC1 | inactive
84 | CCc1ccccc1NC(=O)CSc1nnc([C@@H](NC(=O)OC(C)(C)C)C(C)C)o1 | inactive
85 | O=C(CSc1ncnc2c1oc1ccccc12)NC1CCCC1 | inactive
86 | O=C(N/N=C/c1ccco1)c1ccc(C(=O)N/N=C/c2ccco2)o1 | inactive
87 | CC1CC(C)CN(S(=O)(=O)c2ccc(C(=O)NN3CCOCC3)cc2)C1 (stereo not given) | inactive
88 | Cc1cc(C)nc(SCc2cn3c(C)cc(C)nc3n2)n1 | inactive
89 | COc1ccc(/C=N/NC(=O)c2cc(-c3cccc(C)c3)nc3ccccc23)cc1O | 2.31 µM (active)
90 | Cc1ccc(NC(=O)CN2CCc3ccccc3C2)cc1 | inactive
91 | O=C(NC1CC1)C1=C[C@H](c2coc3ccccc3c2=O)C[C@H](OCCCCO)O1 | inactive
92 | COC(=O)CSc1ccc2nnc(CCNS(=O)(=O)c3ccc(C)cc3)n2n1 | inactive
93 | CCC(Sc1nc2n[nH]c(C)c2c(=N)n1-c1ccccc1Cl)C(=O)N(CC)CC (stereo not given) | 16.4 µM (active)
94 | CCS(=O)(=O)N1Cc2ccccc2CC1C(=O)Nc1ccc(OC)cc1OC (stereo not given) | inactive
95 | Cc1ccc(N(C(=O)c2ccc(CN3CCOCC3)o2)C(C(=O)NCCC(C)C)c2cccs2)c(C)c1 (stereo not given) | inactive
96 | CN1CCN(S(=O)(=O)c2ccc(NC(=S)NC(=O)C3CC3)cc2)CC1 | inactive
97 | CNC[C@H]1OCc2cnnn2CCCC(=O)N([C@H](C)CO)C[C@@H]1C | inactive
98 | O=[N+]([O-])c1ccc(S(=O)(=O)N2CCN(c3nc(-c4ccccc4)nc4ccccc34)CC2)cc1 | inactive
99 | C=CCN1CCN(C(=O)CCCc2ccccc2)CC1 | inactive
100 | COC(=O)CCNc1ccc2c(c1)OCCO2 | inactive
101 | CC(C)CCOc1ccc(C(=O)Nc2cc(S(=O)(=O)N3CCOCC3)ccc2N2CCOCC2)cc1 | 5.8 µM (active)
102 | O=C(NCCCn1ccnc1)C(=O)c1cn(CC(=O)N2CCCCCC2)c2ccccc12 | inactive
103 | CC(C)=CCN1CCC2(CCc3ccccc32)CC1 | 20.6 µM (active)
104 | CCOC(=O)C1CCN(c2ncnc3c2c(-c2ccccc2)cn3-c2ccc(C)cc2)CC1 | 18.4 µM (active)
105 | O=C1CCNCCN1[C@H](CO)Cc1ccccc1 | inactive

From PubChem BioAssay AID686978 (National Center for Advancing Translational Sciences (NCATS), 2013)
